Data on 13 compounds can be found in PubChem BioAssay (NCI).

About 83,000 compounds went through this panel and 20% of them were active in at least one assay; those are over-represented in the sample as a whole.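 Activity criterion: percent growth below 10, measured after cells in 96-well plates were exposed to a single compound concentration for 48 hours.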 Values without a mark were called inactive. Calls of active or inactive are those of the source.

Test systems include DU-145 prostate; K-562 leukemia; MALME-3M melanoma; MDA-MB-231 breast; RXF 393 renal; SF-268 CNS; SF-295 CNS; SF-539 CNS; UACC-257 melanoma; M14 melanoma.
What all share (assay): NCI-60 one-dose screen, 48 h (100 = growth as untreated, 0 = no growth, -100 = all killed)
Holding throughout (conditions): 10 µM unless noted

In the case of `CCCCCCCCCCCCCCNc1nc(CO)ncc1-c1ccc(C(F)(F)F)cc1`, the growth was 103% in the test with DU-145 prostate; 99.6% in the test with K-562 leukemia; 91.8% in the test on MALME-3M melanoma; 118% in the test with MDA-MB-231 breast; 99.8% in the test with RXF 393 renal; 91.8% with SF-268 CNS. Besides, the growth with SF-295 CNS was 97%; with SF-539 CNS it was 95.6%; in the test on UACC-257 melanoma, 94.7%; in the test on M14 melanoma it was 99.8%.
As to `COc1nc2c(cc1S(=O)(=O)c1ccccc1)CCc1c-2cnn1-c1ccccc1`, the growth in the test on DU-145 prostate was 95.4%; in the test on K-562 leukemia it was 54.1%; with MALME-3M melanoma, 69.2%; with MDA-MB-231 breast it was 89.2%; in the test on RXF 393 renal it was 94.4%; in the test on SF-268 CNS, 86.8%. Also, the growth was 84.9% with SF-295 CNS, 79% in the test on SF-539 CNS, 78.2% with UACC-257 melanoma and 80.7% with M14 melanoma.
In the case of `COc1cc2cc(Oc3ccc(NC(=O)Nc4ccc(Cl)c(C(F)(F)F)c4)cc3)c(C)nc2cc1OCCN1CCCCC1`, the growth was -85.2% (active) in the test with DU-145 prostate; -48.1% (active) in the test with K-562 leukemia; -78.4% (active) in the test on MALME-3M melanoma; -87.2% (active) with MDA-MB-231 breast; 44.2% with RXF 393 renal; 3.42% (active) with SF-268 CNS. Moreover, the growth in the test with SF-295 CNS is 57.5%; in the test with SF-539 CNS, -89.8% (active); with UACC-257 melanoma, -49.4% (active); with M14 melanoma, -67.4% (active).
Turning to `CCOC(=O)c1c(-c2cc(OC)c(OC)c(OC)c2)csc1N`, the growth with DU-145 prostate was 101%; in the test with K-562 leukemia, 45.5%; in the test on MALME-3M melanoma it was 92.1%; in the test with MDA-MB-231 breast it was 105%; in the test with RXF 393 renal, 93.2%; in the test on SF-268 CNS it was 94.5%. The growth in the test with SF-295 CNS is 65.4%; with SF-539 CNS it was 94.7%; in the test with UACC-257 melanoma, 104%; with M14 melanoma it was 89.8%.
With `COc1nc2c(cc1S(=O)(=O)c1ccccc1)CCc1c-2cnn1-c1cccc(Cl)c1`, the growth in the test on DU-145 prostate is 97%; in the test with K-562 leukemia it was 61.4%; in the test with MALME-3M melanoma it was 78.7%; in the test with MDA-MB-231 breast it was 89.7%; with RXF 393 renal, 76.7%; in the test on SF-268 CNS, 87.2%. In addition, the growth in the test on SF-295 CNS was 80.2%; with SF-539 CNS, 81.7%; in the test with UACC-257 melanoma, 78.7%; in the test on M14 melanoma, 83.4%.
For `COc1ccc(NC(=O)c2ccc3c(c2)nc(-c2ccc(Cl)cc2)n3-c2cc(C(C)(C)C)[nH]n2)cc1`, the growth with DU-145 prostate was 90.2%; in the test with K-562 leukemia, 86%; in the test with MALME-3M melanoma, 91.1%; with MDA-MB-231 breast, 95.4%; with RXF 393 renal it was 79.1%; in the test with SF-268 CNS it was 76.2%. The growth in the test on SF-295 CNS was 67.8%; in the test with SF-539 CNS, 87.6%; in the test with UACC-257 melanoma, 96.4%; in the test on M14 melanoma, 82.3%.
For `CCN(C(=O)c1ccc2c3c(cccc13)C=C2)c1ccccc1`, the growth is 113% in the test on DU-145 prostate; 82.7% in the test with K-562 leukemia; 90.1% in the test on MALME-3M melanoma; 103% with MDA-MB-231 breast; 102% with RXF 393 renal; 107% with SF-268 CNS. Also, the growth is 93.6% in the test with SF-295 CNS, 97.4% in the test on SF-539 CNS, 97% in the test on UACC-257 melanoma and 94.5% with M14 melanoma.
As to `COc1cccc(C2CC(=O)Nc3cc4c(cc32)OCO4)c1OC` (stereo not given), the growth with DU-145 prostate is 103%; with K-562 leukemia it was 83.1%; with MALME-3M melanoma it was 93.1%; in the test on MDA-MB-231 breast it was 97.3%; in the test on RXF 393 renal, 87%; with SF-268 CNS, 101%. Moreover, the growth in the test on SF-295 CNS was 84.9%; in the test on SF-539 CNS, 88.5%; with UACC-257 melanoma, 99.4%; in the test with M14 melanoma it was 115%.
Turning to `COc1ccc(NS(=O)(=O)c2ccc(-c3cnc(C4CC4)o3)cc2)cc1`, the growth with DU-145 prostate is 81.2%; in the test with K-562 leukemia it was 22.8%; with MALME-3M melanoma, 58.3%; with MDA-MB-231 breast it was 69.7%; in the test with RXF 393 renal, 83.9%; with SF-268 CNS, 73.2%. For the same compound, the growth is 50% in the test on SF-295 CNS, 65.2% with SF-539 CNS, 72.5% in the test with UACC-257 melanoma and 40.9% with M14 melanoma.
As to `COc1ccc(/C=N/OCC(O)CNCc2ccccc2)cc1OC1CCCC1` (stereo not given), the growth with DU-145 prostate is 105%; in the test on K-562 leukemia, 78%; in the test with MALME-3M melanoma, 106%; in the test with MDA-MB-231 breast, 101%; in the test with RXF 393 renal, 95.5%; in the test with SF-268 CNS it was 91.7%. Also, the growth in the test on SF-295 CNS was 103%; in the test with SF-539 CNS, 98%; in the test with UACC-257 melanoma it was 97.2%; in the test with M14 melanoma it was 98.4%.
Consider `O=C1CC2c3cc(-c4cc5ccccc5o4)ccc3CCN2C(=O)N1c1ccccc1` (stereo not given), for which the growth in the test on DU-145 prostate was 96.5%; in the test on K-562 leukemia, 58.4%; with MALME-3M melanoma, 71.6%; in the test on MDA-MB-231 breast, 93.3%; in the test with RXF 393 renal, 114%; in the test with SF-268 CNS it was 92.4%. For the same compound, the growth in the test on SF-295 CNS is 90%; with SF-539 CNS, 106%; in the test with UACC-257 melanoma it was 87.8%; with M14 melanoma, 90.7%.
Turning to `Cc1nc2cc(Nc3nc(N4CCOCC4)nc(N4CCN(C)CC4)n3)ccc2n1Cc1ccccc1`, the growth in the test on DU-145 prostate was 114%; in the test on K-562 leukemia, 90.3%; with MALME-3M melanoma, 106%; with MDA-MB-231 breast it was 100%; with RXF 393 renal, 101%; with SF-268 CNS, 96.2%. Besides, the growth was 95.2% in the test on SF-295 CNS, 91.3% with SF-539 CNS, 99.2% with UACC-257 melanoma and 110% with M14 melanoma.
On to `CCCCC(=O)N/N=C/c1cc(I)cc(I)c1O`, for which the growth was 51% in the test on DU-145 prostate; 32.1% with K-562 leukemia; 75.8% in the test with MALME-3M melanoma; 57% in the test on MDA-MB-231 breast; 74.6% with RXF 393 renal; 43.1% with SF-268 CNS. Besides, the growth in the test with SF-295 CNS was 41.2%; in the test on SF-539 CNS it was 28.8%; with UACC-257 melanoma, 41.8%; in the test on M14 melanoma, 56.4%.
